# VACV Venus inh: qHTS for Stage-Specific Inhibitors of Vaccinia Orthopoxvirus: Venus Reporter Primary qHTS | Vaccinia virus Venus reporter expression, fluorescence | hit rate 0.46% among 330,000 | Potency, µM (highest dose often 36.5 µM), hits mostly inhibitors | AID 720580, 2013; calls by dose curve; tested in A549 cells; note: nearly all actives have a fitted effect of over 30% in size
# FMDV inh: High Throughput Screening for Foot and Mouth Disease Virus Antivirals | AID 1159524, 2015 | hit rate 1.2% among 410,000 | FMDV antiviral cell-based qHTS | Potency, µM (highest dose often 57.9 µM), hits mostly inhibitors; calls by dose curve; tested in HEK293T cells; note: read-out not given here; nearly all actives have a fitted effect of over 45% in size
# LASV entry inh: qHTS for Inhibitors of binding or entry into cells for Lassa Virus | Potency, µM (titrated, usually from 37.9 µM), hits mostly inhibitors | Lassa virus pseudotype entry inhibition, cell reporter | hit rate 1.2% among 300,000; calls by dose curve; tested in HEK293 cells; note: nearly all actives have a fitted effect of over 50% in size
# Marburg entry inh: qHTS for inhibitors of binding or entry into cells for Marburg Virus | AID 540276, 2011 | hit rate 1.8% among 300,000 | Potency, µM (highest dose often 37.8 µM), hits mostly inhibitors | Marburg virus pseudotyped entry inhibition, cell reporter; calls by dose curve; tested in HEK293 cells
# HCMV inh: qHTS Assay for inhibitors of the human cytomegalovirus (HCMV) | hit rate 4.5% among 410,000 | activity change, negative = inhibition, % at 57.5 µM | HFF cells, HCMV-luciferase reporter, 72 h; active compounds read low; in the data active = activity change below about -60%; inconclusive = no clear call, values can overlap the other calls; inactive = above about -39%
#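 Steps: HFFs plated, 16 h 37C; compounds added; HCMV-luciferase added to MOI 1 PFU/cell; 72 h 37C; OneGlo reagent, 5 min room temperature; luminescence read, normalized to controls.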
# VACV mCherry inh: qHTS for Stage-Specific Inhibitors of Vaccinia Orthopoxvirus: mCherry Reporter Primary qHTS | Vaccinia virus mCherry reporter infection, fluorescence | Potency, µM (highest dose often 36.5 µM), usual class: inhibitors | hit rate 0.63% among 310,000 | AID 720579, 2013; calls by dose curve; tested in A549 cells; note: nearly all actives have a fitted effect of over 35% in size
# A number is an active result; – = inactive; ? = inconclusive; · = no result given. Most compounds without a hit are left out; they make up all but 6.5% or so of the library.
SMILES,VACV Venus inh,FMDV inh,LASV entry inh,Marburg entry inh,HCMV inh,VACV mCherry inh
CCOC(=O)c1c(NC(NC(=O)C(C)C)C(Cl)(Cl)Cl)sc2c1CCC2 (stereo not drawn),–,?,?,11µM,–,–
O=C(N/N=C/c1ccc(F)cc1)c1sccc1OCc1ccc(F)cc1,?,–,?,2.24µM,?,?
CCOc1ccccc1CNc1ncnc2c1nc1n2CCCC1,–,–,?,·,-81,–
CCc1cccc(NC(=O)c2nc(-c3ccncc3)no2)c1,–,–,–,·,–,–
CCN(CC)S(=O)(=O)c1ccc(OC)c(NC(=O)c2sc3ccccc3c2Cl)c1,?,–,–,–,–,–
C/C(=N\Nc1nc2ccccc2[nH]1)c1ccccn1,·,·,·,·,-98,·
COc1ccc(NS(=O)(=O)c2ccc3[nH]c4c(c3c2)CCCCC4)cc1,–,–,–,·,–,–
COc1ccc(/C=C/CN2CCCC(CO)(Cc3cccc(Cl)c3)C2)cc1 (stereo not drawn),?,–,10µM,6.31µM,–,–
COc1cc(-c2cc(C)c3cccc(OC)c3n2)cc2c1OCCN(C(=O)Cn1nc(C)cc1C)C2,–,–,·,·,·,–
Cc1cccc(NCC(=O)N/N=C\c2ccc[nH]2)c1,–,–,?,7.08µM,–,?
COc1ccc(OC)c(S(=O)(=O)NCCc2sc(-c3cccnc3)nc2C)c1,–,–,–,·,–,–
Cn1cnc(S(=O)(=O)N2CCCCN3[C@H](CO)[C@H](c4ccc(C#CC5CC5)cc4)[C@@H]3C2)c1,·,·,·,·,–,·
Nc1ccc(-c2nc3ccc(-c4nc5ccccc5o4)cc3[nH]2)cc1,–,–,–,7.1µM,–,–
NS(=O)(=O)c1ccc(S(=O)(=O)N2CCN(c3nc(-c4cccs4)nc4ccccc34)CC2)cc1,–,·,·,·,·,–
O=[N+]([O-])c1c(Nc2cccc(O)c2)cc(Cl)c2nonc12,?,22µM,?,?,-102,?
CC(C)(C)c1ccc(NC(=O)COC(=O)c2ccc(NS(=O)(=O)c3ccc(F)c(F)c3)cc2)cc1,?,?,13µM,?,–,–
O=C1CCc2ccc(OCCCCN3CCN(c4cccc(Cl)c4Cl)CC3)cc2N1,–,20µM,·,·,–,?
Cc1ccc2nc(N/N=C/c3ccco3)cc(C)c2c1,·,–,·,·,–,·
O=C(CCNC(=O)c1ccc(Br)cc1)NC1CCCc2ccccc21 (stereo not drawn),–,–,7.1µM,2.2µM,-81,?
O=C1C(F)=CC(COC(c2ccccc2)(c2ccccc2)c2ccccc2)OC1n1cc(F)c(=O)[nH]c1=O (stereo not drawn),?,3.2µM,5.6µM,?,-99,10µM
CCS(=O)(=O)c1nc(S(=O)(=O)c2ccc(Cl)cc2)c(N2CCc3ccccc3C2)s1,–,–,?,?,-73,–
COc1ccccc1CN1CCCC(C(=O)c2ccccc2OC)C1 (stereo not drawn),–,–,?,?,–,?
COc1cc(CN(C(=O)COc2ccc(Br)cc2)c2ccccn2)cc(OC)c1OC,–,–,–,–,–,–
CCCCN(CC)CCCNC(=O)Cn1nc(CC)n2c(cc3sccc32)c1=O,–,–,·,–,–,–
CC1CCCC(C)N1C(=O)c1ccccc1Nc1ccc(SC(F)F)cc1 (stereo not drawn),·,–,?,11.6µM,–,·
SMILES,VACV Venus inh,FMDV inh,LASV entry inh,Marburg entry inh,HCMV inh,VACV mCherry inh
CCC[n+]1c(/C=C/c2c(OC)cc(OC)cc2OC)ccc2ccccc21,–,·,·,·,·,10µM
O=C(NCCN1CCCC1)[C@@H]1[C@@H](CO)[C@@H]2Cn3c(cccc3=O)[C@@H]2N1C(=O)c1ccccc1,·,·,·,·,–,·
COc1ccc(NC(=O)c2ccc3c(=O)n4c(nc3c2)CCCCC4)cc1,–,–,?,–,–,–
O=C(C(NS(=O)(=O)c1cccs1)c1ccccc1)N1CCN(c2ccccc2F)CC1 (stereo not drawn),–,–,7.3µM,?,–,–
CC1CN(C(=O)c2ccccc2Nc2ccc(SC(F)F)cc2)CC(C)O1 (stereo not drawn),–,–,–,?,?,–
COc1ccc(N(CC(=O)NCc2ccccc2OC)S(=O)(=O)c2ccccc2)cc1,–,–,–,10µM,–,–
CC1CCCN(Cc2cccc(Oc3ccccc3)c2)C1 (stereo not drawn),–,·,–,?,-98.1,–
Cc1c(C(=O)NCC(c2ccco2)N2CCCC2)sc2ccccc12 (stereo not drawn),–,–,–,11µM,–,–
O=C(c1ccccc1)c1ccc2ccccc2c1,–,–,–,–,–,–
COc1ccc(C(C)(O)c2nc(-c3cccc(C(F)(F)F)c3)cs2)cc1 (stereo not drawn),–,–,·,·,-66.7,–
CC(C)Oc1ccc(CNC(=O)Nc2ccc3c(c2)N(C)C(=O)c2ccccc2S3)cc1,?,?,–,?,-76,?
COC(=O)CC=C[C@@H](C)[C@@H](C=NOC[C@@H](C)[C@H](OCc1ccccc1)C(C)C)NS(=O)(=O)c1ccc(C)cc1,·,·,–,–,·,·
Cc1ccc(-n2ncc3c(Nc4ccc5c(c4)OCCO5)ncnc32)cc1Cl,–,–,–,·,–,–
COc1ccc(CNC(=O)Nc2ccc3c(c2)N(C)C(=O)c2ccccc2S3)cc1OC,–,?,–,–,?,–
CCNC(=S)Nc1ccc(Cl)cc1Cl,–,–,?,–,-64.9,–
CCN1/C(=C/C=C/C=C/C=C/c2sc3ccccc3[n+]2CC)Sc2ccccc21,·,10µM,·,·,-96,·
Cc1ccc(/C=N/Nc2nncn2N)cc1,10µM,–,?,?,–,10µM
Cc1ccc(NC(=O)CSc2ncnc3ccccc23)cc1S(=O)(=O)N1CCCCCC1,?,8.91µM,–,?,–,?
O=C1C(CSCc2ccccc2)NC(=S)N1c1ccccc1 (stereo not drawn),·,28µM,·,·,–,·
CC1=Nc2cc(Cl)ccc2Oc2ccccc21,–,–,–,–,–,–
COC(=O)Nc1nc2ccc(-c3n[nH]c(=O)c4ccccc34)cc2[nH]1,–,–,?,–,–,–
COC(=O)c1ccccc1C(=O)N1CCOc2ccc(CN3CCN(c4ccccn4)CC3)cc2C1,–,–,·,·,·,–
CCCCCCc1cc2cc(C(=O)Nc3ccccc3)c(=O)oc2cc1O,–,?,3.5µM,2µM,-100,–
Cc1ccc(-c2nnc3ccccc3c2C(=O)Nc2cccc(C(F)(F)F)c2)cc1,–,–,–,·,–,–
CCC1C(=O)NCCN1Cc1ccc2c(c1)CN(Cc1cc(OC)ccc1OC)CCO2 (stereo not drawn),–,–,·,·,·,–
SMILES,VACV Venus inh,FMDV inh,LASV entry inh,Marburg entry inh,HCMV inh,VACV mCherry inh
O=C(Nc1ccc(Cl)cc1)Nc1ccc(S(=O)(=O)Nc2ncccn2)cc1,·,–,·,·,?,·
COc1cc(NC(=O)C2Cc3ccccc3N2C(=O)c2ccccc2)cc(OC)c1 (stereo not drawn),–,–,–,·,–,–
O=C(Nc1nnc(C2=COCCO2)o1)c1ccc([N+](=O)[O-])cc1,–,–,–,–,-97.8,–
O=C(CCN1CCCCCC1)Nc1cccc(Cl)c1,–,–,–,–,-60.5,–
O=C(N[C@H](C(=O)N1CCC[C@H]1C(=O)NCCc1ccccc1Cl)c1ccccc1)c1ccco1,·,·,·,·,–,·
Cc1ccc(-n2ncc(C(=O)Nc3cc(Cl)cc(Cl)c3)c2C2CCNCC2)cc1C,·,?,·,·,-98.7,·
COc1cccc(-n2cc(C(=O)Nc3ccccc3C(N)=O)c3ccccc3c2=O)c1,–,–,–,·,-80,–
COC(=O)c1c(NC(=O)/C=C/C(=O)O)sc(Cc2ccccc2)c1C,–,?,–,11.2µM,·,–
